Test results as given in PubChem BioAssay AID1508600 (Functional Genomics Laboratory (NCATS/FGL), 2020).
About 3,700 (7%) of roughly 53,000 sequences were called active. The full list was thinned out, with actives kept by preference. Unmarked numbers belong to inactive results.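 Rule for the calls: active = gene knockdowns whose robust z-score for IL-1 alpha signal is at least 2 or at most -2, so actives lie on both sides; inactive = the rest.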

Test: Components of the Cytosolic LPS Sensing Pathway: Gene Identification via Genome-wide siRNA Screen
Settings: RAW264.7 macrophages, IL-1a HTRF, actives lie on both sides, screened at 100 nM (by protocol), cells primed 5 h with Pam3CSK4 first
Excerpt: Non-canonical inflammasome activation by cytosolic LPS is a critical component of the host response to Gram-negative bacterial infection, however we lack a comprehensive understanding of the cellular processes that control this pathway. Here we describe a genome-wide siRNA screen to identify genes regulating the mouse macrophage IL-1 alpha response to cytosolic LPS.
RAW264.7 cells were maintained in complete DMEM media, comprising DMEM with 4.5 g/L glucose, 10% FBS (Gemini Bio-Products, West Sacramento, CA), 2 mM Glutamine (Lonza) and 20 mM HEPES (Lonza), hereafter complete DMEM.
The RNAi screen was conducted in 384-well format using the Ambion Silencer Mouse Genome siRNA Library (#4391425), which consists of three unique, nonoverlapping, nonpooled siRNAs for each of 17,000 gene targets. siRNA reagents ([…]) were stamped into 384-well white flat-bottom microplates (Corning, 3570) using a Velocity11 VPrep liquid handling system (Agilent) integrated into a BioCel robotic platform (Agilent) in columns 1-22, leaving columns 23-24 empty for negative (Ambion, Negative control #1) and positive (mouse Casp4) controls, respectively. The median value of each plate's negative control column was used to normalize sample wells, and the positive control was used to assess transfection efficiency and assay performance.
Lipofectamine RNAiMAX Transfection Reagent ([…]; Invitrogen) was added in […] serum-free, antibiotic-free media to plate wells using a Thermo Scientific Matrix WellMate and Microplate Stacker. Plates were incubated for 45 min at room temperature to allow for the sufficient formation of siRNA-lipid complexes. Cells were seeded at a density of 1x10^4 cells per well in 20 microL media containing 20% (vol/vol) FBS without antibiotics. The final concentration of siRNA in each well was 100 nM. Cells were cultured for 48h at 37 degrees C in 5% CO2 before addition of […] of TLR ligand Pam3CSK4 for 5 hours. The medium was then removed, replaced with […] growth media and cell were transfected with […] of LipidA and TransIT-TKO (Mirus) for 24 hour. At the end of the LipidA treatment, […] of supernatant was transferred to a 384 Greiner Bio-one non-binding low volume plate and […] of IL-1a HTRF reagent (Cisbio, 62MIL1APEH) was added and incubated at room temperature overnight. The plates were read on an EnVision plate reader (PerkinElmer). Cell viability was measured by adding 20ul Cell Titer Glo to the original plate and running a luminescence read on the EnVision. The quantified IL-1a signal for each siRNA gene-targeted well was divided by the median of the negative control wells and multiplied by 100 to achieve a negative control normalized value for each well/siRNA. This normalized value was then used to generate a robust z-score by first taking the log of each value and then by subtracting the median and dividing by the […].

Sequence | z-score
GCCUUGAAAUGUCUGUAGCTT against Nkiras1 | 0.981
GCCUUCUGAUAACCUACUATT against Mefv | -1.87
GCCAGUAGUAGUAGAAUAATT against Gm4841 | 0.997
CGACCUCCAGUAAUAACCUTT against Olfr310 | -0.746
GGUUGUGCACAGCAGUGUUTT against Crct1 | -0.716
GCAAAACUUCGGAUAGUCATT against Gak | 0.382
ACCUUUGUCCUUUUGUUGUTT against Defb15 | 2.01 (active)
CCUCACCAGGUAAAUUUUUTT against Ro60 | -1.25
AAUUGAAGACUGUAAAUACTT against Sst | 1.83
GCUUCUGCUUGUUCGCUAGTT against Usp17ld | 2.7 (active)
GGAGACCCUGGUGAGAAGATT against Emid1 | 0.26
GGAAACCUGCUCAUAGUGGTT against Olfr1188 | 0.54
CCUGAGUCUCGGUUCACAATT against Kif12 | -2.13 (active)
GGAAACUGGUGCUACAUUATT against Usp10 | 0.747
GGCCACGUUUCUCUUCACCTT against Nyx | -1.12
GCACAGGACUGAUGCUAAGTT against Wdr91 | 2.92 (active)
CGUAGCUAUUCUGGUUGUCTT against H2-Q6 | -0.616
GGAGAGAAACUGCGUGUAATT against Sla | 1.46
GCAGGCGAUAUAGAAGCAATT against Frg1 | 0.475
AAACUAGGGUCGAUUUCACTT against Hmgn3 | 0.704
GGACCAAGGAUGUUCGCUUTT against Cnr2 | 1.14
GGCAACAUCACUGAGUAUCTT against Glg1 | 0.57
GGCUCAAAGUCCUCAGAGCTT against Atp6v1e1 | -2.15 (active)
GGGCAUUAGGGUGGUAGCATT against Gapdhs | -0.826
GGUAAAUGUGAAUGUAAGGTT against Ntn4 | 0.73
GGAGUUCAGGUAUCCCUGATT against Nomo1 | -0.109
GGACACUUAAAGAUCCUGCTT against Armc7 | -0.545

Sequence | z-score
GGAAUAUCUGAUAUCAGUATT against Mdga2 | 0.0727
GGAAGGAAGCAGAGAGUUATT against Ndel1 | 2.92 (active)
GGUAAUUAAUUCAAAGCAGTT against St8sia4 | -0.851
GGAUAAAGAAGGACUCAAATT against Tpbpb | -2.16 (active)
GCCAAGAAACAAUACUCAUTT against Olfr1352 | 0.694
GCUCGCACAGAAGUUACAATT against Lrrc42 | -0.486
GGUAGAGACCGCAUAGAAATT against Aqp8 | 2
GGAAGCUGUGGAGAAACUATT against Acox2 | 2.22 (active)
CGUGGAGCUACCAUAUAGGTT against Mob3b | 0.581
GCAUGUAGUUCAUCAGUACTT against Tubgcp5 | 0.874
GGUCAUCCCAUCUUACAAATT against 4933431E20Rik | 0.649
CUCAAAAUCUGGUGAUAAATT against Adam34 | 2.66 (active)
GGCAGCAUGAUUAUUUCAATT against Gm4861 | -0.0747
GCUUCUUCUGUGAACUUCCTT against Olfr854 | -0.939
GCUUCGACAUUGUUAGUUATT against Ammecr1 | 0.322
GAGCUCUGCAUUUGGUUAGTT against Fam98b | 0.0904
GCAGGUUCACGACACCAACTT against Sv2a | -1.35
GCGAUUGAAGUCUCAGGGATT against Nrde2 | -1.03
GGACCUCACAGAUUAUGGGTT against Ebi3 | 0.693
UAACAGACCAGUAAAGGCCTT against Klra21 | 0.322
GGUGGAUGUCUUCUUCAACTT against Gata2 | 0.697
GGAGAAAGAAGCUAGUGAGTT against Gm6787 | -2.77 (active)
GGAAGAUCGAGAAUGUUCCTT against Ppih | 0.174
GGGUGGAAAAUUUCAGUUUTT against Ube2f | -0.957
GGCAAGGUCAAGGACACCATT against Tcp11 | -0.77
GGUCACCAGUACCUAUGGATT against Bricd5 | -2.17 (active)
GGAAAUGGUAAUUUUCAGUTT against Slc25a36 | -0.242
